HBB splicing – qHTS Assay for Modulators of Hemoglobin Beta Chain Splicing | HBB splicing reporter cell assay, activation; EGFP reporter with mutant IVS2-654 intron; response scale: normalised to 500 nM splice-correcting PNA | Potency, µM (top dose mostly 46.1 µM), actives largely listed as activators | 65,000 tested, 0.06% active
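Compounds were applied for 2 days to HeLa EGFP-654 cells, 500/well in Optimem with 2% FCS. The reporter's EGFP is disrupted by mis-splicing of beta-globin intron IVS2-654. Readout: summed well GFP fluorescence from 488 nm laser scanning; reference was 500 nM antisense […] 654 PNA.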
FLuc inh – qHTS Assay for Inhibitors of Firefly Luciferase; purified firefly luciferase, luminescence, 8 min; AID 411, 2009; 72,000 tested, 2.2% active; Luciferin 4-monooxygenase (Photinus pyralis), P08659; Potency, µM (highest dose often 57.1 µM), hits mostly inhibitors; note: nearly all actives have a fitted effect of over 40% in size
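qHTS concentration-response profiling: light output of P. pyralis luciferase with luciferin and 10 uM ATP, imidazole buffer pH 7.2. Read by luminescence after 8-min room-temperature incubation.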
GFP derepression – qHTS Assay for Epigenetic Modulators; Potency, µM (titrated, usually from 46.1 µM); AID 597, 2007; 68,000 tested, 0.09% active; mouse C127i GFP locus derepression, cytometry, 30 h
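Murine C127i mammary cells carrying a silenced, stably integrated CMV-driven GFP reporter were treated with compound for 30 hours at 37 C. After PBS washes, GFP-positive cells were counted by laser-scanning microplate cytometry.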
GBA mod – Glucocerebrosidase. Lysosomal acid glucosylceramidase (Homo sapiens), P04062. purified enzyme, resorufin glucoside fluorescence (screen aimed at inhibitors), 20 min. Potency, µM. 48,000 tested, 1.1% active. AID 360, 2006; in the data active = potency below about 15 µM; inconclusive = mostly about 16 µM to 33 µM;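 note: the screen sought inhibitors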
Target sequence (P04062 whole entry, looked up): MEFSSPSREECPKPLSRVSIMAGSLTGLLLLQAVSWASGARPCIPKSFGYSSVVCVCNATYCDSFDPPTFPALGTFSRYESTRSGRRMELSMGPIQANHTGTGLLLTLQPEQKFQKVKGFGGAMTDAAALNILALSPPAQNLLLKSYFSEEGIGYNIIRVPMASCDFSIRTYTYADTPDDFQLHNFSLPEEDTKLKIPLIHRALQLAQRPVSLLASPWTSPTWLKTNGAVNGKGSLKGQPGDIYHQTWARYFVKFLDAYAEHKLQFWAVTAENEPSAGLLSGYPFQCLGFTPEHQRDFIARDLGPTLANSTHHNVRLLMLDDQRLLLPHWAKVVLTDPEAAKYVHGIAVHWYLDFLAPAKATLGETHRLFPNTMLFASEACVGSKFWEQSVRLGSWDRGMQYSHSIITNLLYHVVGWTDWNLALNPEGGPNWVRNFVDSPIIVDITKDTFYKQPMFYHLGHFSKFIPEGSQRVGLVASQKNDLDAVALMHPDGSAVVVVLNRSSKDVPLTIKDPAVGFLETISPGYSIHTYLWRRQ
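Wild-type enzyme at 0.2 nM final in 50mM citric acid/KH2PO4, 10mM sodium taurocholate, 0.01% tween-20, pH 5.9, with resorufin beta-D-glucopyranoside at 30 uM final. Compounds titrated, 20 min at RT, red fluorescence read; AC50 from titration.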
Bst PK mod – Pyruvate Kinase. 51,000 tested, 1.2% active. purified pyruvate kinase, luminescence ATP production; ribose 5-phosphate activator present at AC10. Potency, µM. AID 361, 2006; in the data active = potency below about 11 µM; inconclusive = mostly about 12 µM to 25 µM;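 the screen sought inhibitors and activators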
UbGFP stabilizer – Ubiquitin-GFP Assay | AID 526, 2006 | Ubiquitin-GFP reporter cells, proteasome inhibition, GFP fluorescence; response scale: untreated = 0%, 10 µM MG-132 = 100% | 67,000 tested, under 10 active | Potency, µM (top dose mostly 45.9 µM), usual class: activators; active = well fitted activation curve with a large enough effect, not every such curve was filed as active; inconclusive = small, poorly fitted or top-dose-only effect, or another doubt; inactive = no such curve, though single readings can be large or run the other way
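U2OS cells stably expressing ubiquitin(G76V)-GFP, seeded overnight in 0.5% FBS medium, were exposed to compounds (qHTS, 46 uM to 2.9 nM) for 4 hr at 37 °C. GFP-positive cells were counted by laser cytometry (488 ex/515 em), normalized between basal and 10 uM MG-132.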
Hits are given with their value; [ ] = another dose, or the depositor's remark. The list is not random: actives were taken first. Their share in the collection is about 3.3%. Unless noted, calls come from the whole dose curve; as a rule, active = well fitted curve in the direction sought with a large enough effect; inconclusive = small, poorly fitted or top-dose-only effect, or another doubt; inactive = no such curve, though single readings can be large; an effect the other way counts as inactive or inconclusive.

What do the screens show for `Cc1ccc(N2C(=O)c3ccccc3C2O)nc1` (stereo not given)?
HBB splicing: inactive; FLuc inh: 6.3µM; UbGFP stabilizer: inactive

How did CCC(=O)Nc1ccc(NC(=O)c2cccc(OC)c2)nc1 do in these assays?
HBB splicing: inactive; FLuc inh: 12.6µM; GFP derepression: inactive; GBA mod: inactive; UbGFP stabilizer: inactive

Results for CC1CCCC(NC(=O)C2CCN(S(=O)(=O)N3CCC4(CC3)OCCO4)CC2)C1C (stereo not given) ?
HBB splicing: inactive; FLuc inh: inactive; GFP derepression: inactive; GBA mod: 14; Bst PK mod: inactive; UbGFP stabilizer: inactive

How did CCOC(=O)c1cnc(SCc2ccccc2)nc1N do in these assays?
HBB splicing: inactive; FLuc inh: 15.8µM; GFP derepression: inactive; GBA mod: inactive; UbGFP stabilizer: inactive

How did CCCn1cnc2cc(NCc3cccc(OC)c3O)ccc21 do in these assays?
HBB splicing: inactive[1.84 µM]; FLuc inh: 15.8µM; GFP derepression: inactive; GBA mod: inconclusive; UbGFP stabilizer: inactive

Results for CCc1ccc2oc(-c3cc(N)ccc3Cl)nc2c1 ?
FLuc inh: 2.5µM; GFP derepression: inactive; GBA mod: inactive; Bst PK mod: 2.9; UbGFP stabilizer: inactive

How did Cc1[nH]n2c(=O)c3c(nc2c1-c1ccccc1)CCCC3 do in these assays?
HBB splicing: inactive[1.84 µM]; FLuc inh: inactive; GFP derepression: inactive; GBA mod: 4.19; Bst PK mod: inactive; UbGFP stabilizer: inactive

How did COc1ccc(C(OCCN2CCC[C@@H](C(=O)O)C2)(c2ccc(OC)cc2)c2ccc(OC)cc2)cc1 do in these assays?
FLuc inh: inactive; GFP derepression: inactive; UbGFP stabilizer: inactive

Results for O=C(OCC(=O)c1ccccc1Br)c1ccccn1 ?
HBB splicing: inactive; FLuc inh: 12.6µM; GFP derepression: inactive; GBA mod: inactive; UbGFP stabilizer: inactive

What do the screens show for `COc1ccc(O)c(C(=O)CC(=O)c2ccc(F)cc2)c1`?
HBB splicing: inactive; FLuc inh: 25µM; GFP derepression: inactive; UbGFP stabilizer: inactive

Results for CC(=O)OC[C@@H]1O[C@@H](O/N=C2/C[C@@H](O)[C@@H](O)[C@@H]3[C@H]4C(=O)N(c5ccc(F)cc5F)C(=O)[C@@H]4CC[C@H]23)[C@H](OC(C)=O)[C@H](OC(C)=O)[C@@H]1OC(C)=O ?
HBB splicing: inactive[9.22 µM]; FLuc inh: inactive[11.4 µM]

Results for CCOC(=O)Nc1ccc(C(=O)Oc2ccccc2)c(O)c1 ?
HBB splicing: inactive; FLuc inh: inactive; GFP derepression: inactive; GBA mod: inconclusive; UbGFP stabilizer: inactive

What do the screens show for `CCOCC(=O)Nc1ccc2c(c1)OCCO2`?
FLuc inh: inactive; GFP derepression: inactive; GBA mod: inactive; Bst PK mod: inactive; UbGFP stabilizer: inactive

Results for COc1nc(N)nc2c1ncn2[C@@H]1C[C@H](O)[C@@H](CO)O1 ?
HBB splicing: inactive[9.22 µM]; FLuc inh: inactive[11.4 µM]; GFP derepression: inactive[9.22 µM]; UbGFP stabilizer: inactive[9.17 µM]

What do the screens show for `O=C(Nc1cccc(F)c1)N1CC2(CCN(C(=O)c3cc(C(F)(F)F)cc(C(F)(F)F)c3)CC2)C1`?
HBB splicing: inactive; FLuc inh: inactive[11.4 µM]; GFP derepression: inactive[9.22 µM]; UbGFP stabilizer: inactive

How did CCCCCCCCCCCCCCCCCC(=O)NCCc1ccc(O)c(O)c1 do in these assays?
HBB splicing: inactive

What do the screens show for `C[C@]12CC[C@H]3c4ccc(OC[C@H]5CO5)cc4CC[C@H]3[C@H]1CC[C@@H]2O`?
HBB splicing: inactive[9.22 µM]; FLuc inh: inactive[11.4 µM]

How did COc1cccc(C(=O)NC2=NCCS2)c1 do in these assays?
HBB splicing: inactive; FLuc inh: 15.8µM; GFP derepression: inactive; GBA mod: inactive; Bst PK mod: inactive; UbGFP stabilizer: inactive

What do the screens show for `CCOc1ccc(Nc2cc(C)nc(-n3nc(C)cc3C)n2)cc1`?
HBB splicing: inactive[0.369 µM]; FLuc inh: inactive; GFP derepression: 15.8µM; GBA mod: inactive; Bst PK mod: 6.27; UbGFP stabilizer: inactive

How did N#CC1(O)CCCCC1 do in these assays?
HBB splicing: inactive

What do the screens show for `CC(=O)N1CCN(c2ccc(NC(=O)c3ccccc3Br)cc2Cl)CC1`?
HBB splicing: inactive; FLuc inh: inactive; GFP derepression: inactive; GBA mod: 0.33; Bst PK mod: inactive; UbGFP stabilizer: inactive

How did CC(C)OC(=O)CN1CCN(S(=O)(=O)c2cc(Cl)ccc2Cl)CC1 do in these assays?
HBB splicing: inactive; FLuc inh: inactive; GFP derepression: inactive; Bst PK mod: inactive; UbGFP stabilizer: inactive

What do the screens show for `COc1ccc2nc3c(cc2c1)c(NC(=O)c1cccs1)nn3CC(C)C`?
HBB splicing: inactive[0.369 µM]; FLuc inh: 13µM; GFP derepression: inactive; GBA mod: inconclusive; Bst PK mod: inactive; UbGFP stabilizer: inactive

Results for CCOc1ccc2nc(NC(=O)COC)sc2c1 ?
HBB splicing: inactive; FLuc inh: 20µM; GFP derepression: inactive; GBA mod: inactive; Bst PK mod: inactive; UbGFP stabilizer: inactive

How did Cn1cc(C(=O)c2ccccc2)cc1-c1nc2ccccc2n1C do in these assays?
HBB splicing: inactive; FLuc inh: inactive; GFP derepression: inactive; GBA mod: inactive; Bst PK mod: inactive; UbGFP stabilizer: inactive

Results for CSc1nnc2n(-c3ccccc3)c(=O)c3c4c(sc3n12)CCC4 ?
HBB splicing: inactive; FLuc inh: inactive; GFP derepression: inactive; GBA mod: inactive; Bst PK mod: 2.8; UbGFP stabilizer: inactive

Results for Cn1c(=N)n(CC(=O)O)c2ccccc21 ?
HBB splicing: inactive; FLuc inh: inactive; GFP derepression: inactive; GBA mod: inactive; Bst PK mod: inactive; UbGFP stabilizer: inactive

Results for CC(=O)Nc1ccc2nc(-c3cccnc3)[nH]c2c1 ?
FLuc inh: inactive; GFP derepression: inactive; Bst PK mod: inactive; UbGFP stabilizer: inactive

Results for CCOC(=O)c1sc(NC(=O)c2ccc(Cl)s2)cc1C ?
HBB splicing: inactive; FLuc inh: inconclusive; UbGFP stabilizer: inactive

Results for O=C(Nc1ccc2sccc2c1)c1ccc(Cl)s1 ?
HBB splicing: inactive; FLuc inh: 1.58µM; UbGFP stabilizer: inactive

How did CN(C)Cc1ccc(-c2cc3onc(-c4ccccc4)c3c(=O)n2C)cc1 do in these assays?
HBB splicing: inactive[9.22 µM]; FLuc inh: 4µM; GFP derepression: inactive[9.22 µM]; UbGFP stabilizer: inactive[9.17 µM]

Results for FC(F)(F)c1ccccc1-c1nccc(NCCN2CCOCC2)n1 ?
HBB splicing: inactive; FLuc inh: inactive[2.29 µM]; GFP derepression: inactive[9.22 µM]; UbGFP stabilizer: inactive

How did CC(C)=CC(=O)Nc1ccc2c(c1)OCO2 do in these assays?
HBB splicing: inactive; FLuc inh: 25.1µM; GFP derepression: inactive; GBA mod: inactive; Bst PK mod: inactive; UbGFP stabilizer: inactive

Results for O=C(Cn1cnc2ccccc2c1=O)Nc1ccc2c(c1)OCCO2 ?
HBB splicing: inactive; FLuc inh: 12.6µM; GFP derepression: inactive; GBA mod: inactive; Bst PK mod: inactive; UbGFP stabilizer: inactive

What do the screens show for `COc1ccc2c(c1)[C@]1(C)CCC[C@](C)(CO)[C@@H]1CC2`?
FLuc inh: inactive[11.4 µM]; GFP derepression: inactive[9.22 µM]; UbGFP stabilizer: inactive
